{"source": "PubChem BioAssay AID651640", "about": "(Broad Institute, 2012)", "note": "Values joined by “and” are separate entries in the source; they are usually repeats but may differ in a detail not shown here. Equal values may be shown once. In all, about 350,000 compounds went through this assay and about 6,000 (1.7%) were called active. Roughly 5% stayed inconclusive and do not appear here. No stated cut-off is given here; in the data, active means CPE inhibition above about 20% (passing the limit was not always enough); inconclusive means no clear call, values can overlap the other calls; tested in BHK-21 cells. The list comes from a sample in which actives are over-represented; it also holds similar structures and randomly drawn compounds. More than one record can exist for a structure, and the calls need not agree."}
{"assay": "protection of cells from dengue 2 killing – plate reader, single concentration, primary screen (AID 651640);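 further: 0% = median of neutral control wells and 100% = median of positive control wells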", "conditions": "DENV2-infected cells, cytopathic effect rescue, at 9.99 µM, stronger effect = higher value"}
{"smiles": "CC(C)NC(=O)N(C)C[C@H]1Oc2ncc(-c3ccccc3F)cc2C(=O)N([C@@H](C)CO)C[C@@H]1C", "CPE inhibition": "-8.68% (inactive)"}
{"smiles": "O=S(=O)(Nc1ncnc2sccc12)c1cccc(F)c1", "CPE inhibition": "-1.13% (inactive)"}
{"smiles": "O=C(NC1CCCCC1)C1CC(=O)N(CCc2ccccc2)C1", "note": "(configuration not stated)", "CPE inhibition": "-1.18% (inactive)"}
{"smiles": "Cc1cc(NS(=O)(=O)c2ccc(NC(=S)NC(=O)c3ccc(F)cc3Cl)cc2)no1", "CPE inhibition": "78.9% (active)"}
{"smiles": "CC(C)NC(=O)N1C[C@@H]2[C@H](c3ccccc31)[C@H](CO)N2C(=O)C1CCCC1", "CPE inhibition": "-6.09% (inactive)"}
{"smiles": "Cc1noc(C)c1NC(=O)N(C)C[C@@H]1Oc2c(NC(=O)C3CCCCC3)cccc2C(=O)N([C@H](C)CO)C[C@@H]1C", "CPE inhibition": "-0.956% (inactive)"}
{"smiles": "Cc1c(C(=O)NCCN2C(=O)S/C(=C\\c3cccs3)C2=O)cccc1[N+](=O)[O-]", "CPE inhibition": "27% (active)"}
{"smiles": "CCCC#Cc1ccc([C@@H]2[C@@H](C#N)N(C(=O)C3CCC3)[C@H]2CO)cc1", "CPE inhibition": "-3.76% (inactive)"}
{"smiles": "Cc1cccc(C)c1OCCN1CCOCC1", "CPE inhibition": "5.93% (inactive)"}
{"smiles": "COc1ccc(N2CCN(C(=O)c3cccs3)CC2)cc1", "CPE inhibition": "5.45% (inactive)"}
{"smiles": "CCC(=O)N(C)C[C@@H]1Oc2cc(C#CCOC)ccc2S(=O)(=O)N([C@H](C)CO)C[C@H]1C", "CPE inhibition": "-10.5% (inactive)"}
{"smiles": "C[C@H]1CN([C@@H](C)CO)C(=O)c2cc(NS(=O)(=O)c3cccs3)ccc2O[C@@H]1CN(C)C(=O)Nc1ccccc1", "CPE inhibition": "22.2% (active)"}
{"smiles": "OC[C@@H]1[C@H](c2ccc(C#Cc3ccccc3)cc2)[C@@H]2CN(Cc3cncnc3)CCCCN12", "CPE inhibition": "4.64% (inactive)"}
{"smiles": "CO[C@@H]1CN(C)C(=O)c2ccc(NC(=O)C3CC3)cc2OC[C@H](C)N(C(C)=O)C[C@H]1C", "CPE inhibition": "7.67% (inactive)"}
{"smiles": "COc1ccc(CN(C)C[C@H]2OCCCC[C@H](C)Oc3ccc(NC(=O)c4ccccc4)cc3C(=O)N([C@@H](C)CO)C[C@@H]2C)cc1", "CPE inhibition": "10.3% (inactive)"}
{"smiles": "CCCN(C)C[C@@H]1Oc2ncc(-c3ccccc3F)cc2C(=O)N([C@@H](C)CO)C[C@@H]1C", "CPE inhibition": "38.8% (active)"}
{"smiles": "COc1ccc(S(=O)(=O)N2C[C@@H](O)COC[C@H]3O[C@H](CC(=O)N[C@H]4CCN(Cc5ccccc5)C4)CC[C@@H]32)cc1", "CPE inhibition": "13.5% (inactive)"}
{"smiles": "C[C@H](CO)N1C[C@H](C)[C@H](CN(C)Cc2ccncc2)Oc2cc(-c3cncnc3)ccc2S1(=O)=O", "CPE inhibition": "-6.89% (inactive)"}
{"smiles": "O=C(CN1CCN(c2ccccc2)CC1)Nc1ccc(F)cc1", "CPE inhibition": "-6.81% (inactive)"}
{"smiles": "C[C@@H]1CN([C@@H](C)CO)C(=O)c2cccc(NC(=O)c3ccc(-c4nccs4)cc3)c2O[C@@H]1CN(C)S(=O)(=O)c1ccccc1", "CPE inhibition": "-5.21% (inactive)"}
{"smiles": "N#C[C@@H]1[C@@H](c2ccc(C3=CCCC3)cc2)[C@@H](CO)N1C(=O)C1CCCC1", "CPE inhibition": "-3.68% (inactive)"}
{"smiles": "O=C(/C=C/c1ccc2c(c1)OCCO2)c1ccc(O)cc1", "CPE inhibition": "-0.309% (inactive)"}
{"smiles": "N#Cc1ccc(-c2ccc([C@@H]3[C@H]4CNC[C@@H]3N4Cc3cc(F)ccc3F)cc2)cc1", "CPE inhibition": "-0.209% (inactive)"}
{"smiles": "Cc1ccc(S(=O)(=O)Nc2cccc3c2O[C@H](CN(C)CC2CCCCC2)[C@H](C)CN([C@H](C)CO)C3=O)cc1", "CPE inhibition": "-0.201% (inactive)"}
{"smiles": "CC(C)NC(=O)N(C)C[C@@H]1Oc2c(NC(=O)c3cnccn3)cccc2C(=O)N([C@@H](C)CO)C[C@@H]1C", "CPE inhibition": "-11.9% (inactive)"}
{"smiles": "Cc1noc(C)c1NC(=O)Nc1ccc2c(c1)CC(=O)N([C@@H](C)CO)C[C@@H](C)[C@H](CN(C)C(=O)NC1CCCCC1)O2", "CPE inhibition": "1.27% (inactive)"}
{"smiles": "O=C(NCc1ccccc1)C1=C[C@H](C2CC2)C[C@H](OCc2ccc(CO)cc2)O1", "CPE inhibition": "-16.3% (inactive) and 0.479% (inactive)"}
{"smiles": "CC(C)(C)[C@H]1C=C(C(=O)NCc2ccccc2)O[C@@H](OCc2ccc(CO)cc2)C1", "CPE inhibition": "51.1% (active) and -3.51% (inactive)"}
{"smiles": "CC(=O)N1CC2(C1)[C@H](c1ccccc1)[C@@H](CO)N2C(=O)Cc1ccccc1", "CPE inhibition": "4.56% (inactive)"}
{"smiles": "COCC(=O)N(C)C[C@H]1Oc2cc(Br)ccc2S(=O)(=O)N([C@H](C)CO)C[C@H]1C", "CPE inhibition": "21.7% (inactive) and 31.3% (active)"}
{"smiles": "CC(C)NC(=O)N(C)C[C@@H]1OCCCC[C@@H](C)Oc2ccc(NC(=O)c3ccccc3)cc2C(=O)N([C@@H](C)CO)C[C@H]1C", "CPE inhibition": "3.29% (inactive)"}
{"smiles": "CO[C@H]1CN(C)C(=O)c2ccc(NS(=O)(=O)c3ccccc3)cc2OC[C@@H](C)N(Cc2nccs2)C[C@@H]1C", "CPE inhibition": "-6.98% (inactive)"}
{"smiles": "O=C1O[C@@H](c2ccccc2)[C@@H](c2ccccc2)N2[C@@H](c3ccccc3OCCO)[C@]3(C(=O)Nc4ccc(C#CC5(O)CCCCCC5)cc43)[C@@H](C(=O)N3CCCCCCC3)[C@H]12", "CPE inhibition": "-1.79% (inactive)"}
{"smiles": "O=C(C1CCOCC1)N1CC(=O)N2[C@H](CO)[C@H](c3ccc(C#CC4CCCCC4)cc3)[C@H]2C1", "CPE inhibition": "-10.5% (inactive)"}
{"smiles": "C[C@@H]1CCCCO[C@@H](CN(C)C(=O)C2CCCCC2)[C@@H](C)CN([C@H](C)CO)C(=O)c2cc(NC(=O)c3ccccc3)ccc2O1", "CPE inhibition": "17.1% (inactive)"}
{"smiles": "C[C@@H]1CCCCO[C@@H](CN(C)Cc2ccc(C(=O)O)cc2)[C@@H](C)CN([C@@H](C)CO)C(=O)c2cc(NC(=O)Nc3ccc(C(F)(F)F)cc3)ccc2O1", "CPE inhibition": "21.1% (active)"}
{"smiles": "CCC(=O)N1CC2(C1)CN(Cc1cc(F)ccc1F)[C@@H](CO)c1[nH]c3cc(OC)ccc3c12", "CPE inhibition": "47.6% (active)"}
{"smiles": "CCNc1ccc(C(=O)OCC(=O)N2c3ccccc3NC(=O)C2(C)C)cc1[N+](=O)[O-]", "CPE inhibition": "-0.27% (inactive)"}
{"smiles": "C[C@H](CO)N1C[C@H](C)[C@@H](CN(C)Cc2cncnc2)Oc2cc(-c3ccccc3)ccc2S1(=O)=O", "CPE inhibition": "-3.98% (inactive)"}
{"smiles": "C[C@@H]1CN([C@H](C)CO)C(=O)c2cc(NS(=O)(=O)c3cccs3)ccc2O[C@@H](C)CCCCO[C@@H]1CN(C)S(=O)(=O)c1ccc(Cl)cc1", "CPE inhibition": "22.8% (active)"}
{"smiles": "COc1ccc(CCNC(=S)N2CCN(S(=O)(=O)c3ccc(Cl)cc3)CC2)cc1", "CPE inhibition": "0.363% (inactive)"}
{"smiles": "Cc1ccc(S(=O)(=O)N2[C@@H](c3ccccc3F)C(C(=O)O)=CC[C@H]2c2ccc(Cl)cc2)cc1", "CPE inhibition": "-10.7% (inactive)"}
